High-throughput results deposited in PubChem BioAssay by National Center for Advancing Translational Sciences (NCATS).
12-hLO inh: qHTS Assay for Inhibitors of 12-hLO (12-human lipoxygenase); Potency, µM (series often up to 57.1 µM), for inactives: top-dose activity change, negative = inhibition, most hits filed as inhibitors; Polyunsaturated fatty acid lipoxygenase ALOX12 (Homo sapiens), P18054; purified 12-hLO, xylenol orange hydroperoxide absorbance; hit rate 0.12% among 150,000; note: nearly all actives have a fitted effect of over 55% in size
Target sequence (P18054 whole entry, looked up): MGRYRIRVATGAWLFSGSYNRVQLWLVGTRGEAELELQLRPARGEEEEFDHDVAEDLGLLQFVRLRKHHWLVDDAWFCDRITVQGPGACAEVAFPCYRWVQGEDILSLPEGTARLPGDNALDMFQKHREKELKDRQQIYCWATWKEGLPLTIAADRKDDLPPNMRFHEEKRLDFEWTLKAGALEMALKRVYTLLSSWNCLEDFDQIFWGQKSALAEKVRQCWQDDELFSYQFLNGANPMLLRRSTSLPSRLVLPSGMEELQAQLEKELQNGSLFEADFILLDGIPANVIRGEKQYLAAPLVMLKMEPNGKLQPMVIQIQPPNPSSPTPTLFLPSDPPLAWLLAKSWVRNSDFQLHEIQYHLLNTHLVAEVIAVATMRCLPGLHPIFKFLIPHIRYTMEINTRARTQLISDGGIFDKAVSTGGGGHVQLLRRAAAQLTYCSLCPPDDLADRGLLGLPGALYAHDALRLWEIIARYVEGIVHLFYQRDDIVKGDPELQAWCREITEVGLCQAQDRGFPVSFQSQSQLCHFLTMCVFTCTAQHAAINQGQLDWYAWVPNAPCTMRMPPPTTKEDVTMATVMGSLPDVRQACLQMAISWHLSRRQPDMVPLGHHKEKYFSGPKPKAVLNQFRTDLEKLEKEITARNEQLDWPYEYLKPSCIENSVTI
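150 nM 12hLO, 25 mM Hepes pH 7.0 + 0.01% Triton X-100; cpd preinc 15 min RT; 40 uM arachidonic acid, 30 min RT; Fe-XO 30 min; A573/A405 ratio as read-out.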
p53ts 39C tox: qHTS Screen for Compounds that Selectively Target Cancer Cells with p53 Mutations: Cytotoxicity of p53ts Cells at the Nonpermissive Temperature; hit rate 1.5% among 130,000; H1299-p53A138V viability at 39C, ATP luminescence, 24 h; Potency, µM (top dose mostly 46.1 µM), without a hit: at the highest dose activity change, negative = cell killing, most hits filed as cytotoxic; AID 902, 2007; note: nearly all actives have a fitted effect of over 55% in size
HPGD inh: qHTS Assay for Inhibitors of HPGD (15-Hydroxyprostaglandin Dehydrogenase) | 15-hydroxyprostaglandin dehydrogenase [NAD(+)] (Homo sapiens), P15428 | purified HPGD, NADH fluorescence kinetic, PGE2 substrate | Potency, µM, inactives show at the top dose activity change, negative = inhibition, hits mostly inhibitors | hit rate 4.3% among 150,000; active = well fitted inhibition curve with a large enough effect, not every such curve was filed as active; inconclusive = small, poorly fitted or top-dose-only effect, or another doubt; inactive = no such curve, though single readings can be large or run the other way
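20 nM HPGD preincubated 15 min at room temperature with compound in 50 mM Tris-HCl pH 8, 0.01% Tween 20. Started with 1 mM NAD+ and 30 uM prostaglandin E2; NADH fluorescence (360/450 nm) read 5 times over 30-s intervals, last minus first.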
p53ts 32C tox: qHTS Screen for Compounds that Selectively Target Cancer Cells with p53 Mutations: Cytotoxicity of p53ts Cells at the Permissive Temperature. AID 924, 2007. hit rate 0.93% among 130,000. Potency, µM (titrated, usually from 46.1 µM), for the others: at the top dose activity change, negative = cytotoxicity, hits mostly cytotoxic. H1299-p53A138V at 32C, ATP luminescence viability, 24 h;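 note: 0% = DMSO and -100% = full killing by reference compound; nearly all actives have a fitted effect of over 55% in size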
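H1299-p53 A138V cells (temperature-sensitive p53) exposed 24 h to up to 46 uM compound at 32C, where p53 is wild-type in conformation. Viability read as ATP luminescence and normalised to DMSO and 100 uM tamoxifen. AC50 fitted with the Hill equation.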
An asterisk follows results filed as active; u = inconclusive; x = not tested or not shown; [ ] = remark or other dose. Most compounds without a hit are left out; they make up all but 4.4% or so of the library. Unless noted, calls come from the whole dose curve; as a rule, active = well fitted curve in the direction sought with a large enough effect; inconclusive = small, poorly fitted or top-dose-only effect, or another doubt; inactive = no such curve, though single readings can be large; an effect the other way counts as inactive or inconclusive. Unless noted, % is set by controls: 0 for no effect and ±100 for the full control effect; potency is the fitted concentration of half-maximal effect.

SMILES	12-hLO inh	p53ts 39C tox	HPGD inh	p53ts 32C tox
CCC(C)Sc1nc2c(c(=O)[nH]c(=O)n2C)n1CC(O)COc1ccccc1C (stereo not drawn)	-7.3%	1.6%	39.8µM*	-4.6%
COc1cccc(NC(=O)CC2(CC(=O)O)CCCC2)c1	-0.4%	-0.4%	u	-0.4%
CCOCCCNC(=O)c1ccccc1Br	-0.9%	13.4%	10µM*	4.6%
Clc1cccc(-n2ncc3c(N4CCCCCC4)ncnc32)c1	x	12.6µM*	x	u
S=c1[nH]c2ccc(Cl)cc2[nH]1	-5.6%	-17.6%	10µM*	-6.5%
Cc1ccc(/C=N/n2c(-c3cccs3)n[nH]c2=S)cc1	-11.8%	x	4.47µM*	x
CC1=NN(c2ccccc2)C(=O)/C1=C/c1ccc[nH]1	-2.1%	x	-5.1%	x
COc1ccc(NC(=O)c2c(C)oc3ccc(O)c(CN4CCC(C)CC4)c23)cc1Cl	x	31.6µM*	x	-5.8%
Cc1ccc(O)c(N=CC2=C(O)c3ccccc3C2=O)c1	-12.1%	u	u	u
Cc1cc(C)c2c(N)c(S(=O)(=O)c3ccccc3)sc2n1	-6.4%	-5.1%	u	-4.2%
COc1ccc2ccccc2c1C1CC(=O)N2CN(Cc3ccco3)CSC2=C1C#N (stereo not drawn)	-12.8%	1.6%	7.94µM*	-4.0%
Cc1ccc(CC(=O)NCC(C)C)cc1	6.8%	9.0%	17.8µM*	2.8%
COc1cccc(C(=O)N(Cc2ccc(N(C)C)cc2)Cc2ccco2)c1	x	-3.2%	x	-0.3%
CC(C)CC(=O)NC(NC(=S)Nc1sc2c(c1C#N)CCCC2)C(Cl)(Cl)Cl (stereo not drawn)	u	x	14.1µM*	x
COc1ccccc1NC(=O)c1cc2ccc(O)cc2o/c1=N\O	-11.2%	-22.3%	-17.3%	-13.7%
O=C(CSc1nc(-c2ccco2)cc(C(F)(F)F)n1)Nc1ccc(C(=O)N2CCCCC2)cc1	-1.4%	45.1%	0.562µM*	41.7%
Cc1ccc(Cl)cc1Nc1nn2c(=O)c3ccc(C(=O)NCc4ccc(F)cc4)cc3nc2s1	x	12.6µM*	x	0.7%
Cc1noc(C)c1-c1nc(NCc2ccccc2)c2ccccc2n1	x	-16.9%	x	-4.2%
Cc1ccc(NC(=O)N2CCN(Cc3nc4ccc(C)cc4o3)CC2)c(Cl)c1	x	-6.3%	x	4.1%
Cc1cc(C)c(C#N)c(SCC(=O)OC2CCCCC2)n1	-10.7%	-1.1%	15.8µM*	-11.5%
N#CC(C(=O)NC1CCCCC1)c1nc2ccccc2nc1N1CCCCC1 (stereo not drawn)	x	-0.4%	x	4.4%
CC(C)c1ccc(C2CC(=O)N3CN(Cc4ccco4)CSC3=C2C#N)cc1 (stereo not drawn)	u	8.7%	15.8µM*	-1.6%
COc1ccc(C(=O)C(CN2CCOCC2)c2ccccc2)cc1F (stereo not drawn)	-5.9%	20µM*	2.5%	u
CC(=O)C1=C(C)NC(SCC(=O)c2ccc(Cl)cc2Cl)=C(C#N)C1c1ccco1 (stereo not drawn)	u	44.4%	u	17.1%
CN1C(=O)/C(=C/c2ccccc2OCc2cccc(F)c2)NC1=S	-0.1%	x	4.47µM*	x
SMILES	12-hLO inh	p53ts 39C tox	HPGD inh	p53ts 32C tox
CCn1c(=O)c(C(=O)Nc2ccc(C(C)=O)cc2)nc2ccccc21	x	12.6µM*	x	10µM*
Cc1ccc(N2NC(=O)/C(=C\c3cc4c(cc3[N+](=O)[O-])OCO4)C2=O)cc1C	-25.3%	x	3.98µM*	x
O=C(NC(=S)Nc1ccc(S(=O)(=O)NC2CCCCC2)cc1)c1cccs1	5.01µM*	x	x	x
COC(=O)c1ccc(CSc2ncnc3c2nnn3-c2ccc(F)cc2)o1	-5.7%	-7.3%	7.08µM*	-12.8%
CCCOC(=O)c1ccc(NC(=O)Cc2csc(C)n2)cc1	x	u	x	2.4%
Cc1ccc(C(=O)Nc2nnc(S(=O)(=O)N(C)Cc3ccc(Cl)cc3)s2)cc1	x	-4.3%	x	-7.5%
O=C1Nc2cc(Cl)c(Cl)cc2N(O)N1c1cccc(Cl)c1	4.4%	x	-4.4%	x
O=C(NCCN1CCCCC1)c1ccc2c(c1)OCCO2	2.8%	-22.4%	8.91µM*	-10.9%
Cc1nn(CCCC(=O)NCCc2ccc(Cl)cc2)c(=O)c2c1sc1ccccc12	x	20µM*	x	u
CCc1ccccc1NC(=O)CSc1ncc2c(n1)-c1ccccc1N(Cc1ccc(C)cc1)S2(=O)=O	x	-9.9%	x	-9.1%
CN1CCN(/C=N/c2sc3c(c2C#N)CCCCC3)CC1	-0.5%	x	-15.9%	x
Cc1[nH]n(-c2ccccc2)c(=O)c1C(C[N+](=O)[O-])c1ccc(Cl)cc1 (stereo not drawn)	-8.1%	x	28.2µM*	x
COC(=O)c1nc2n(n1)C(c1cccc(Cl)c1)C1=C(CCCC1=O)N2 (stereo not drawn)	-1.8%	-7.9%	15.8µM*	-2.7%
CC(C(=O)O)c1ccc(N2Cc3ccccc3C2=O)cc1 (stereo not drawn)	-4.9%	10µM*	-5.6%	10µM*
Cc1ccc(-c2n[nH]c3c2C(c2cccc(O)c2)N(c2ccc(C(=O)O)cc2)C3=O)cc1 (stereo not drawn)	x	-0.7%	x	-19.1%
CC1CCCC2(C1)NC(=S)c1c(sc3c1CCCC3)N2 (stereo not drawn)	-27.2%	x	4.47µM*	x
O=C(NCc1ccco1)c1nc2c(nnn2Cc2cccc(Cl)c2)c(=O)[nH]1	-1.0%	x	0.355µM*	x
CN(C)c1nc(N)c(C(=O)Nc2cccnc2)nc1Cl	-14.3%	5.01µM*	u	12.6µM*
CC1/C=C/C=C/C=C/C=C/C=C/C=C/C=C/C(OC2OC(C)C(O)C(N)C2O)CC2O[C@@](O)(CC(O)CC(O)C(O)CCC(O)CC(O)CC(=O)OC(C)[C@H](C)C1O)CC(O)C2C(=O)O (stereo partly drawn)	-6.0%	0.2%	u	-8.6%
Cc1cccc(N2C(=O)CC(Sc3nnc(C)s3)C2=O)c1 (stereo not drawn)	-4.6%	14.9%	25.1µM*	-6.2%
Cn1c(C(=O)NC2CCCCC2)cc2sccc21	2.0%	-14.6%	x	-20.8%
C=CCSc1nnc(NC(=O)c2cccc(S(=O)(=O)N3CCOCC3)c2)s1	0.9%	16.0%	3.55µM*	4.2%
CC(C)c1ccc(NC(=O)C2CCC(CNS(=O)(=O)c3ccc4c(c3)CCCC(=O)N4)CC2)cc1 (stereo not drawn)	x	-19.8%	x	-3.0%
COc1ccc(NC(=O)c2c(C)oc3ccc(O)c(CN4CCCC(C)C4)c23)cc1Cl (stereo not drawn)	x	31.6µM*	x	u
O=C(NCCOC(=O)C1COc2ccccc2O1)C1COc2ccccc2O1 (stereo not drawn)	-0.6%	1.4%	-5.7%	-1.0%
CN(C)c1ccc(C(CNS(=O)(=O)c2ccc(F)cc2)N2CCc3ccccc32)cc1 (stereo not drawn)	x	2.6%	x	4.4%
c1ccc(-n2c(SCc3nc(-c4cccs4)no3)nnc2-c2ccco2)cc1	-17.6%	1.5%	31.6µM*	-8.8%
NC(=O)c1nc(Nc2ccccc2)sc1NC(=O)c1ccccc1Br	x	-17.0%	x	4.2%
